# According to ChEMBL document CHEMBL1961873, “Compounds: GSK PKIS; Assays: Nanosyn kinase panel” (2012):
# Experiments:
# [1] = target: PAS domain-containing serine/threonine-protein kinase (Homo sapiens) (UniProt Q96RG2); conditions: at 0.1 µM
# [2] = target: PAS domain-containing serine/threonine-protein kinase (Homo sapiens) (UniProt Q96RG2); conditions: at 1 µM
# [3] = target: Phosphorylase b kinase gamma catalytic chain, skeletal muscle/heart isoform (Homo sapiens) (UniProt Q16816); conditions: at 0.1 µM
# [4] = target: Phosphorylase b kinase gamma catalytic chain, skeletal muscle/heart isoform (Homo sapiens) (UniProt Q16816); conditions: at 1 µM
# [5] = target: Phosphorylase b kinase gamma catalytic chain, liver/testis isoform (Homo sapiens) (UniProt P15735); conditions: at 0.1 µM
# [6] = target: Phosphorylase b kinase gamma catalytic chain, liver/testis isoform (Homo sapiens) (UniProt P15735); conditions: at 1 µM
# [7] = target: Serine/threonine-protein kinase pim-1 (Homo sapiens) (UniProt P11309); conditions: at 0.1 µM
# [8] = target: Serine/threonine-protein kinase pim-1 (Homo sapiens) (UniProt P11309); conditions: at 1 µM
# [9] = target: Serine/threonine-protein kinase pim-2 (Homo sapiens) (UniProt Q9P1W9); conditions: at 0.1 µM
# Sequence of Serine/threonine-protein kinase pim-2 (Homo sapiens) (Q9P1W9 whole entry, looked up): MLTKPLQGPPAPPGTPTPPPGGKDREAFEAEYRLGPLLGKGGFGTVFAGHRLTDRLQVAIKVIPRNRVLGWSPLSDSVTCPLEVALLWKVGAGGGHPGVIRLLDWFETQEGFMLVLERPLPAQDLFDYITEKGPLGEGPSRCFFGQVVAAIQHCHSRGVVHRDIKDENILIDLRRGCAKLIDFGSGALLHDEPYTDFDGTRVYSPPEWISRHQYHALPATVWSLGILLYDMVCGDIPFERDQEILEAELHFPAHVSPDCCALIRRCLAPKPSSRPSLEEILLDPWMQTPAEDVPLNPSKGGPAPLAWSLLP
# [10] = target: Serine/threonine-protein kinase pim-2 (Homo sapiens) (UniProt Q9P1W9); conditions: at 1 µM
# [11] = target: Serine/threonine-protein kinase pim-3 (Homo sapiens) (UniProt Q86V86); conditions: at 0.1 µM
# [12] = target: Serine/threonine-protein kinase pim-3 (Homo sapiens) (UniProt Q86V86); conditions: at 1 µM
# [13] = target: MAP kinase-activated protein kinase 5 (Homo sapiens) (UniProt Q8IW41); conditions: at 0.1 µM
# Sequence of MAP kinase-activated protein kinase 5 (Homo sapiens) (Q8IW41 whole entry): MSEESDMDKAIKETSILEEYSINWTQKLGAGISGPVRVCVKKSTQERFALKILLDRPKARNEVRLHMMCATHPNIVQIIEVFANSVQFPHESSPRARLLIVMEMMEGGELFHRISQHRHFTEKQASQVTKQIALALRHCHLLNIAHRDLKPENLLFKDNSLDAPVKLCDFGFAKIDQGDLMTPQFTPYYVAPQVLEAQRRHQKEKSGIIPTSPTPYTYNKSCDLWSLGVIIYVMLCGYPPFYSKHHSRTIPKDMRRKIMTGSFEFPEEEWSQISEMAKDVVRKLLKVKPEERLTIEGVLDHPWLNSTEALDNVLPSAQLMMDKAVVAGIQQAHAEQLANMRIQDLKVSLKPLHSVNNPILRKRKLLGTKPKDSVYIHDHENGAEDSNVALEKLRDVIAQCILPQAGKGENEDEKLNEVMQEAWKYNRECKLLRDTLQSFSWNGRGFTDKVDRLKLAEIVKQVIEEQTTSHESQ
# [14] = target: MAP kinase-activated protein kinase 5 (Homo sapiens) (UniProt Q8IW41); conditions: at 1 µM
# [15] = target: Serine/threonine-protein kinase SIK1 (Homo sapiens) (UniProt P57059); conditions: at 0.1 µM
# [16] = target: Serine/threonine-protein kinase SIK1 (Homo sapiens) (UniProt P57059); conditions: at 1 µM
# [17] = target: Serine/threonine-protein kinase SIK2 (Homo sapiens) (UniProt Q9H0K1); conditions: at 0.1 µM
# [18] = target: Serine/threonine-protein kinase SIK2 (Homo sapiens) (UniProt Q9H0K1); conditions: at 1 µM
# [19] = target: Serine/threonine-protein kinase TBK1 (Homo sapiens) (UniProt Q9UHD2); conditions: at 0.1 µM
# Sequence of Serine/threonine-protein kinase TBK1 (Homo sapiens) (Q9UHD2 whole entry): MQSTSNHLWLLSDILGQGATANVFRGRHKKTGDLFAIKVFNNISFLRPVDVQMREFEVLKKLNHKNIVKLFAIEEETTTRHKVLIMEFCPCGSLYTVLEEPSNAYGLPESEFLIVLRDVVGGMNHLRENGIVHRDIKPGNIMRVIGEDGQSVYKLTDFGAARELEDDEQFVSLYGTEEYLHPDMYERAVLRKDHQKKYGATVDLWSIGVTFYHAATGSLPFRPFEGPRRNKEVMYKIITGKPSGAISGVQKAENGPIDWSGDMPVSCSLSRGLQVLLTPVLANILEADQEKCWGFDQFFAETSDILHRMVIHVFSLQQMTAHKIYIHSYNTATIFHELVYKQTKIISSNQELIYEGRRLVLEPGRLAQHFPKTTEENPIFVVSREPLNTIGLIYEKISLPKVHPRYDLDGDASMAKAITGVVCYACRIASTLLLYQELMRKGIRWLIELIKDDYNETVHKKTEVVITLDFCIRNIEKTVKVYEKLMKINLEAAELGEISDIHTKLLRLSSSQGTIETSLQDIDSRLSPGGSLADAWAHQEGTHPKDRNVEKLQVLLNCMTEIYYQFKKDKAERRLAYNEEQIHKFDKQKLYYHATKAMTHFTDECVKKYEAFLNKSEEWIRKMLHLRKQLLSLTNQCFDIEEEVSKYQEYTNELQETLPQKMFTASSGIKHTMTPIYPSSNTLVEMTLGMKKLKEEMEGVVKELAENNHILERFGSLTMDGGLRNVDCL
# [20] = target: Serine/threonine-protein kinase TBK1 (Homo sapiens) (UniProt Q9UHD2); conditions: at 1 µM
# [21] = target: Testis-specific serine/threonine-protein kinase 1 (Homo sapiens) (UniProt Q9BXA7); conditions: at 0.1 µM
# Sequence of Testis-specific serine/threonine-protein kinase 1 (Homo sapiens) (Q9BXA7 whole entry): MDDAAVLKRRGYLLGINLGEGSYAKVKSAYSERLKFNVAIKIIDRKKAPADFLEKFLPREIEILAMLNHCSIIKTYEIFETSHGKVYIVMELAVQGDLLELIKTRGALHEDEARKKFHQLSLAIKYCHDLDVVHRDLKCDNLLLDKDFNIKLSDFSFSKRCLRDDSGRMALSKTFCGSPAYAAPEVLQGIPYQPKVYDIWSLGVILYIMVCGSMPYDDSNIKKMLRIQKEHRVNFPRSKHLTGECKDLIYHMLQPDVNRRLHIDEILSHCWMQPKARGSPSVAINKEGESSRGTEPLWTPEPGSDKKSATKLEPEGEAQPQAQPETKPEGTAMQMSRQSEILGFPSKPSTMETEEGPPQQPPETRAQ
# [22] = target: Testis-specific serine/threonine-protein kinase 1 (Homo sapiens) (UniProt Q9BXA7); conditions: at 1 µM
# [23] = target: Testis-specific serine/threonine-protein kinase 2 (Homo sapiens) (UniProt Q96PF2); conditions: at 0.1 µM
# [24] = target: Testis-specific serine/threonine-protein kinase 2 (Homo sapiens) (UniProt Q96PF2); conditions: at 1 µM
# [25] = target: Casein kinase I isoform alpha (Homo sapiens) (UniProt P48729); conditions: at 0.1 µM
# Sequence of Casein kinase I isoform alpha (Homo sapiens) (P48729 2-337 limits assumed): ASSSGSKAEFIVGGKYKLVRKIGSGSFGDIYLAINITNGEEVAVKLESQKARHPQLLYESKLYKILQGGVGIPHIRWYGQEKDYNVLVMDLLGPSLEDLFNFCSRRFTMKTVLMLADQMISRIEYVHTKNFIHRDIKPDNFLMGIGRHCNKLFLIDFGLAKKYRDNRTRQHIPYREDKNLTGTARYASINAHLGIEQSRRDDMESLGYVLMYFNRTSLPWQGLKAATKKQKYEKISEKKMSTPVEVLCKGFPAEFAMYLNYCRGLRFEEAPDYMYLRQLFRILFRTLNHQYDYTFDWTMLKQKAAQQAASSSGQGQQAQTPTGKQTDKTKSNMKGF
# [26] = target: Casein kinase I isoform alpha (Homo sapiens) (UniProt P48729); conditions: at 1 µM
# [27] = target: Casein kinase I isoform gamma-1 (Homo sapiens) (UniProt Q9HCP0); conditions: at 0.1 µM
# [28] = target: Casein kinase I isoform gamma-1 (Homo sapiens) (UniProt Q9HCP0); conditions: at 1 µM
# [29] = target: Casein kinase I isoform gamma-2 (Homo sapiens) (UniProt P78368); conditions: at 0.1 µM
# [30] = target: Casein kinase I isoform gamma-2 (Homo sapiens) (UniProt P78368); conditions: at 1 µM
# [31] = target: Casein kinase I isoform gamma-3 (Homo sapiens) (UniProt Q9Y6M4); conditions: at 0.1 µM
# Sequence of Casein kinase I isoform gamma-3 (Homo sapiens) (Q9Y6M4 whole entry, looked up, canonical isoform): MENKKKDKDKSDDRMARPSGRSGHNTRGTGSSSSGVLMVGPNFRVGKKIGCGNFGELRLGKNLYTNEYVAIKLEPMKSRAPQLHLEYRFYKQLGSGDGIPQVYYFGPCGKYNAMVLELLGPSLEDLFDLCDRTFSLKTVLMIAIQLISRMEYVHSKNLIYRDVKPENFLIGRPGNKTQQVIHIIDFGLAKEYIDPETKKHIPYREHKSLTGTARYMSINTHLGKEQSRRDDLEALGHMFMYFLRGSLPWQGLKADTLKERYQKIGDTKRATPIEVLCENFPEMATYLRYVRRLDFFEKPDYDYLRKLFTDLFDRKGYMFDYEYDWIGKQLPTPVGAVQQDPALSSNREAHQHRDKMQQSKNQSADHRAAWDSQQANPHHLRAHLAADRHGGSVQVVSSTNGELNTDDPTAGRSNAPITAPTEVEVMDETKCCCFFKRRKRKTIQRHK
# [32] = target: Casein kinase I isoform gamma-3 (Homo sapiens) (UniProt Q9Y6M4); conditions: at 1 µM
# [33] = target: Cyclin-dependent kinase 1 (Homo sapiens) (UniProt P06493); conditions: at 0.1 µM
# Sequence of Cyclin-dependent kinase 1 (Homo sapiens) (P06493 whole entry, looked up): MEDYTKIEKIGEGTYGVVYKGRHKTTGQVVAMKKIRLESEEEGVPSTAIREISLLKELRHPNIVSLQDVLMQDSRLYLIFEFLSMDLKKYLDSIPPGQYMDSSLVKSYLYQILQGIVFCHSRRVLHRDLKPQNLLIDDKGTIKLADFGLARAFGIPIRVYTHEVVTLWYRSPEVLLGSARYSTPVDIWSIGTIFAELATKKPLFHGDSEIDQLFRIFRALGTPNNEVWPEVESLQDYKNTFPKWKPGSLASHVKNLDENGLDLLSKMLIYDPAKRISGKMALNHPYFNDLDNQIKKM
# [34] = target: Cyclin-dependent kinase 1 (Homo sapiens) (UniProt P06493); conditions: at 1 µM
# [35] = target: Cyclin-dependent kinase 2 (Homo sapiens) (UniProt P24941); conditions: at 0.1 µM
# [36] = target: Cyclin-dependent kinase 2 (Homo sapiens) (UniProt P24941); conditions: at 1 µM
# [37] = target: Cyclin-dependent kinase 2 (Homo sapiens) (UniProt P24941); conditions: at 0.1 µM; remark: listed apart in the source
# [38] = target: Cyclin-dependent kinase 2 (Homo sapiens) (UniProt P24941); conditions: at 1 µM; remark: listed apart in the source
# [39] = target: T1, CDK3/Cyclin E (Homo sapiens) (UniProt P24864+Q00526); conditions: at 0.1 µM
# [40] = target: T1, CDK3/Cyclin E (Homo sapiens); conditions: at 1 µM
# [41] = target: Cyclin-dependent kinase 4 (Homo sapiens) (UniProt P11802); conditions: at 0.1 µM
# Sequence of Cyclin-dependent kinase 4 (Homo sapiens) (P11802 whole entry): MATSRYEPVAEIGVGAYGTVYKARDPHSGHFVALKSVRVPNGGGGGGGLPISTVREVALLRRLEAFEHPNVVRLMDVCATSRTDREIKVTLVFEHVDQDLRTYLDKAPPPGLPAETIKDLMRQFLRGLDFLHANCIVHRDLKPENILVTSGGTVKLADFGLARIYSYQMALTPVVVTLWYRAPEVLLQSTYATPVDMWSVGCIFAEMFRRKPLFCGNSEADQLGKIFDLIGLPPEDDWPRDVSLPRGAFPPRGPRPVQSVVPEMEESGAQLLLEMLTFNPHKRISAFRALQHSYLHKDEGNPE
# [42] = target: Cyclin-dependent kinase 4 (Homo sapiens) (UniProt P11802); conditions: at 1 µM
# [43] = target: Cyclin-dependent kinase 5 (Homo sapiens) (UniProt Q00535); conditions: at 0.1 µM
# [44] = target: Cyclin-dependent kinase 5 (Homo sapiens) (UniProt Q00535); conditions: at 1 µM
# [45] = target: Cyclin-dependent kinase 6 (Homo sapiens) (UniProt Q00534); conditions: at 0.1 µM
# Sequence of Cyclin-dependent kinase 6 (Homo sapiens) (Q00534 whole entry): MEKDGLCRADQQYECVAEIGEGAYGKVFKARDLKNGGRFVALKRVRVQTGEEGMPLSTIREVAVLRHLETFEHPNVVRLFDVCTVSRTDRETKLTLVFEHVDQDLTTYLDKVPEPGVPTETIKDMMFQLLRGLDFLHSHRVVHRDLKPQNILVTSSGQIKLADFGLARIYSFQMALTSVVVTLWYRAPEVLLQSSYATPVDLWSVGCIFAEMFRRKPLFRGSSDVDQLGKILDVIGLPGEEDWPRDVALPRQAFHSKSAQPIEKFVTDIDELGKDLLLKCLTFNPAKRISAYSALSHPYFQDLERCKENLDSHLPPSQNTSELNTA
# [46] = target: Cyclin-dependent kinase 6 (Homo sapiens) (UniProt Q00534); conditions: at 1 µM
# [47] = target: Dual specificity protein kinase CLK2 (Homo sapiens) (UniProt P49760); conditions: at 0.1 µM
# [48] = target: Dual specificity protein kinase CLK2 (Homo sapiens) (UniProt P49760); conditions: at 1 µM
# [49] = target: Dual specificity protein kinase CLK3 (Homo sapiens) (UniProt P49761); conditions: at 0.1 µM
# Sequence of Dual specificity protein kinase CLK3 (Homo sapiens) (P49761 whole entry, looked up): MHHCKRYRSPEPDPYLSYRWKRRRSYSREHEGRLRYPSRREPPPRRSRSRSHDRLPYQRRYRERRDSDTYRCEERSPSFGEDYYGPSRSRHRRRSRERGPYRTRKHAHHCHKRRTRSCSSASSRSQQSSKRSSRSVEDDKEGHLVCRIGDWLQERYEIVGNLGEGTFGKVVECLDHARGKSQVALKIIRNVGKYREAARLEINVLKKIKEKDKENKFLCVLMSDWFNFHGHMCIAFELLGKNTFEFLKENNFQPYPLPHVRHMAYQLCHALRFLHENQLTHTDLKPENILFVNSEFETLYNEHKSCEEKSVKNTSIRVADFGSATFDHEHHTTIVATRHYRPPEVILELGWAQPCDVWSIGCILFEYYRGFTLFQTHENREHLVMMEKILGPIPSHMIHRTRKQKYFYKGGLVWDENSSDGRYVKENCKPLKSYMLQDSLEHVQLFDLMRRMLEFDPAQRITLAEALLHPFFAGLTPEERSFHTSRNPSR
# [50] = target: Dual specificity protein kinase CLK3 (Homo sapiens) (UniProt P49761); conditions: at 1 µM
# [51] = target: Dual specificity tyrosine-phosphorylation-regulated kinase 1A (Homo sapiens) (UniProt Q13627); conditions: at 0.1 µM
# [52] = target: Dual specificity tyrosine-phosphorylation-regulated kinase 1A (Homo sapiens) (UniProt Q13627); conditions: at 1 µM
# [53] = target: Dual specificity tyrosine-phosphorylation-regulated kinase 1B (Homo sapiens) (UniProt Q9Y463); conditions: at 0.1 µM
# Sequence of Dual specificity tyrosine-phosphorylation-regulated kinase 1B (Homo sapiens) (Q9Y463 whole entry, looked up): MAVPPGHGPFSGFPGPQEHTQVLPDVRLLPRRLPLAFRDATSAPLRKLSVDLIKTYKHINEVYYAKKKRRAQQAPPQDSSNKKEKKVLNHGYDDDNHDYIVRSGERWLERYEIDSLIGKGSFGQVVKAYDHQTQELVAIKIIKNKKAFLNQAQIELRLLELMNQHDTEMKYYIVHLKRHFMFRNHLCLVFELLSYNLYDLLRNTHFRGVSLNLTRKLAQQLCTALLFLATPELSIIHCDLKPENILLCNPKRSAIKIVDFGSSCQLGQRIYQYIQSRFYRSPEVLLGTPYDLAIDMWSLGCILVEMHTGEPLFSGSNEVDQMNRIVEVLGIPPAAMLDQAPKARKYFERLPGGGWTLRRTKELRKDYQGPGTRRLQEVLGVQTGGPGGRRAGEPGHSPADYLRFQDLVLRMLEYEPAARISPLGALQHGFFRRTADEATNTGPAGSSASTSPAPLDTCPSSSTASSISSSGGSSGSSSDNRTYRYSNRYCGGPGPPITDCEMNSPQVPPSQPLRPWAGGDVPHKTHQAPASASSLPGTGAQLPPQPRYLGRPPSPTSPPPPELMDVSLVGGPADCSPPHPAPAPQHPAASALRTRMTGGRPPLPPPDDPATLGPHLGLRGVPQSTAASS
# [54] = target: Dual specificity tyrosine-phosphorylation-regulated kinase 1B (Homo sapiens) (UniProt Q9Y463); conditions: at 1 µM
# [55] = target: Dual specificity tyrosine-phosphorylation-regulated kinase 2 (Homo sapiens) (UniProt Q92630); conditions: at 0.1 µM
# [56] = target: Dual specificity tyrosine-phosphorylation-regulated kinase 2 (Homo sapiens) (UniProt Q92630); conditions: at 1 µM
structure (smiles),measurement,setting,value
CNC(=O)Oc1cc(C)c(/C=C/c2cncc(C(=O)NC)c2)c(C)c1,inhibition,[1],0.86%
same,inhibition,[2],-0.55%
same,inhibition,[3],0.19%
same,inhibition,[4],3.49%
same,inhibition,[5],4.46%
same,inhibition,[6],1.16%
same,inhibition,[7],0.83%
same,inhibition,[8],1.46%
same,inhibition,[9],-0.21%
same,inhibition,[10],0.61%
same,inhibition,[11],-0.49%
same,inhibition,[12],0.47%
same,inhibition,[13],0.29%
same,inhibition,[14],-1.1%
same,inhibition,[15],46.9%
same,inhibition,[16],88.6%
same,inhibition,[17],7.72%
same,inhibition,[18],30.4%
same,inhibition,[19],2.75%
same,inhibition,[20],3.73%
same,inhibition,[21],1.39%
same,inhibition,[22],0.21%
same,inhibition,[23],1.46%
same,inhibition,[24],-0.8%
same,inhibition,[25],1.61%
same,inhibition,[26],3.51%
same,inhibition,[27],1.33%
same,inhibition,[28],2.91%
same,inhibition,[29],0.3%
same,inhibition,[30],2.73%
same,inhibition,[31],1.68%
same,inhibition,[32],4.49%
same,inhibition,[33],-0.06%
same,inhibition,[34],-0.3%
same,inhibition,[35],0.63%
same,inhibition,[36],-1.72%
same,inhibition,[37],1.5%
same,inhibition,[38],0.5%
same,inhibition,[39],0.33%
same,inhibition,[40],1.01%
same,inhibition,[41],0.95%
same,inhibition,[42],2.18%
same,inhibition,[43],0.2%
same,inhibition,[44],-0.43%
same,inhibition,[45],-2.38%
same,inhibition,[46],0.77%
same,inhibition,[47],1.89%
same,inhibition,[48],4.38%
same,inhibition,[49],0.33%
same,inhibition,[50],1.86%
same,inhibition,[51],-0.43%
same,inhibition,[52],6.77%
same,inhibition,[53],-0.07%
same,inhibition,[54],0.76%
same,inhibition,[55],2.64%
same,inhibition,[56],2.73%
